Design in all cases: scale not given: direction of the effect not stated beside the values
Assay [1] deals with Protein translocase subunit SecA (Escherichia coli (strain K12)) (UniProt P10408). Briefly: Assay to Identify E. coli SecA ATPase Inhibitors. The class given is functional. The following applies: 30 µM.
Assay [2] deals with T1, Ubiquitin-activating enzyme e1, putative (Leishmania donovani (strain BPK282A1)) (UniProt E9BSI1).
T1 sequence (whole entry): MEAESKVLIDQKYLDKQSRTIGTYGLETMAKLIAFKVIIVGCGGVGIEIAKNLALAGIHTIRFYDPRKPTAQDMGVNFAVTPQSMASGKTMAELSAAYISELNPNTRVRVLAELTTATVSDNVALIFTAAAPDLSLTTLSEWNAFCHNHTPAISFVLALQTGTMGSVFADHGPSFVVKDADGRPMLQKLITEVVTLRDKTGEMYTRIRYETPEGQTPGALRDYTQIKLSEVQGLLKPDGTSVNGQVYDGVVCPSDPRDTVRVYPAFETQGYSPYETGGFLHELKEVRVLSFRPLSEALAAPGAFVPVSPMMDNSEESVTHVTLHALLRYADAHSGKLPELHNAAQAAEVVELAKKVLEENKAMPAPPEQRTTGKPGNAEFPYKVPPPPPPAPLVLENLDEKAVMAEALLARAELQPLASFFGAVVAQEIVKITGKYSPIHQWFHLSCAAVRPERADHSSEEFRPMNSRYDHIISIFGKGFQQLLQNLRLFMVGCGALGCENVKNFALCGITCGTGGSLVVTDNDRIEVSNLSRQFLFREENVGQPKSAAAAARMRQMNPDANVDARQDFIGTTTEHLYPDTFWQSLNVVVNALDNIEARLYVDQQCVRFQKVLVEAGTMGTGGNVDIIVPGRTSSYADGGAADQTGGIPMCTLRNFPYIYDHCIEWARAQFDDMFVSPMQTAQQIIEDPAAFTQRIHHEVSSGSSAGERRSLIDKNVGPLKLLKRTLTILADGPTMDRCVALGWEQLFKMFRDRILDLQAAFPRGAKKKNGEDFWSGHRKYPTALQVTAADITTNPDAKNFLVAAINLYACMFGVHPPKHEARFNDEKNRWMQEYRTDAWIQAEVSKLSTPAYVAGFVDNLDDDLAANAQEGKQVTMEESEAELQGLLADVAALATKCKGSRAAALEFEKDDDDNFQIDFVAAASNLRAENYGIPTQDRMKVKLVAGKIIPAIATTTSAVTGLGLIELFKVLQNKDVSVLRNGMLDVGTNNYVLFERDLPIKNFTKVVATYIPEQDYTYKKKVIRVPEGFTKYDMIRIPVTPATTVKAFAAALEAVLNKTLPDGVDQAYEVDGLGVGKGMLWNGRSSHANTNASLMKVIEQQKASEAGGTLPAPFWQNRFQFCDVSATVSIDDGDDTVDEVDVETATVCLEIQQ
Put plainly: Leishmania donovani Ubiquitin Activating Enzyme (LdE1). The class given is functional. Particulars: 30 µM.

In assay [3] the target is AMP-activated protein kinase, AMPK (Homo sapiens) (UniProt P54646+O43741+P54619+Q9UGJ0+Q9Y478+Q13131+Q9UGI9). Put plainly: AMP-dependent Kinase enzyme assay. An in vitro enzyme assay that detects ADP turnover that is directly proportional to AMPK activity. This uses naive AMPK that is activated during the assay with MK-8722. It counts as functional. The following applies: 30 µM.

Assay [4] concerns the target Sialic acid-binding Ig-like lectin 9 (Homo sapiens) (UniProt Q9Y336). Briefly: Hs-Siglec9 ALPHAscreen SOP 20170721. The following applies: 10 µM.
In assay [5] the test system is Trypanosoma cruzi. Briefly: Trypanosoma cruzi phosphomannomutase and mannose-1-phosphate guanylyltransferase assay. The class given is functional. Particulars: 10 µM.
Assay [6] concerns the target T2, Arginase-2, mitochondrial (Homo sapiens) (UniProt P78540).
T2 sequence (whole entry): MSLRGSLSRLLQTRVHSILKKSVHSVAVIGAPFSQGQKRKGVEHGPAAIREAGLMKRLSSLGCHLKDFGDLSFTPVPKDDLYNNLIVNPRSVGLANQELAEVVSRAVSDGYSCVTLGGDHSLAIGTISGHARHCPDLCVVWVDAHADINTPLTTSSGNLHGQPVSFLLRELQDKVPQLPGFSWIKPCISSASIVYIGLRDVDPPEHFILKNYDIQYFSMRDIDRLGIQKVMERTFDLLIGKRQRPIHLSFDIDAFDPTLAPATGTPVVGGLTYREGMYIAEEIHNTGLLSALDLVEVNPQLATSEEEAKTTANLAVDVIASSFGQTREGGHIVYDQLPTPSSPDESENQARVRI
Put plainly: in vitro enzyme assay to detect the production of urea directly proportional to the activity of Arginase II. Note: in the data most compounds retested in dose-response had high values. The following applies: 33.3 µM. The class given is functional.

For assay [7], the target named is T3, Proteasome subunit beta (Trypanosoma cruzi) (UniProt O96673).
T3 sequence (whole entry): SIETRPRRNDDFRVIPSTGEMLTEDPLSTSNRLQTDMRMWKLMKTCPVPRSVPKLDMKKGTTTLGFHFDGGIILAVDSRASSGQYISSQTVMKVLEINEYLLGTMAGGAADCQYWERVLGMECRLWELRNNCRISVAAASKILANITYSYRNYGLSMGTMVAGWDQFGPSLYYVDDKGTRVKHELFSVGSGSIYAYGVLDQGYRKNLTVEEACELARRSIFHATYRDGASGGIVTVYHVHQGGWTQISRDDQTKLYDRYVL
Put plainly: Trypanosoma cruzi proteasome chymotrypsin-like activity (TcProtChymo) assay. Note: in the data most compounds retested in dose-response had high values. The following applies: 9.37 µM. It counts as functional.

Assay [8] is filed under the species Homo sapiens. Put plainly: To identify inhibition of the IFN signalling (Jak-Stat) pathway via expression of an eGFP reporter gene under the control of an IFN-stimulated response element (ISRE) containing MxA promoter. The class given is functional. The following applies: 30 µM. In general terms: In a reporter assay the amount or activity of a reporter protein is the signal.

Assay [9] deals with T4, Tyrosyl-tRNA synthetase, putative (Trypanosoma cruzi (strain CL Brener)) (UniProt Q4DSP6).
T4 sequence (whole entry): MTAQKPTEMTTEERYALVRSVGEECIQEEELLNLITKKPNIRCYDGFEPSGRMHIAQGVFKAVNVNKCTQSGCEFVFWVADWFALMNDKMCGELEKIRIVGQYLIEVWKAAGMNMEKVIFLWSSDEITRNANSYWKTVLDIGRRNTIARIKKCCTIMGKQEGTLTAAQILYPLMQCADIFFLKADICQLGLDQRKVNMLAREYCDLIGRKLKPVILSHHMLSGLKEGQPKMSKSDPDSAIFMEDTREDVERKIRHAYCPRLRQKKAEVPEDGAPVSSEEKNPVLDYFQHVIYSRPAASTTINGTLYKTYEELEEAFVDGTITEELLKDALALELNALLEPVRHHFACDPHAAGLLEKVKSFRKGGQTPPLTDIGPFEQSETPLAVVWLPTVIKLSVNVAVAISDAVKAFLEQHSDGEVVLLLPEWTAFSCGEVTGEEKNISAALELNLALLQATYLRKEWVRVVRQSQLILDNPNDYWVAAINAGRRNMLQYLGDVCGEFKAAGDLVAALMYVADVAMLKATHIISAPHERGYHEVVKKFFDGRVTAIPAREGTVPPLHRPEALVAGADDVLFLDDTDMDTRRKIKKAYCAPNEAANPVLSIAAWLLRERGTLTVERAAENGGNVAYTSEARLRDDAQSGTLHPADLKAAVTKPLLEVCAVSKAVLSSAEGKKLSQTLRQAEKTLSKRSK
Put plainly: Trypanosoma cruzi tyrosyl tRNA synthetase (TcYRS) _High Tyrosine SOP. Note: in the data most compounds retested in dose-response had high values. Particulars: 30 µM. It counts as functional.

In assay [10] the target is T4, Tyrosyl-tRNA synthetase, putative (Trypanosoma cruzi (strain CL Brener)). Put plainly: Trypanosoma cruzi tyrosyl tRNA synthetase (TcYRS) SOP. It counts as functional. The following applies: 30 µM.
Assay [11] concerns the target Chromo domain-containing protein 1 (Saccharomyces cerevisiae (strain ATCC 204508 / S288c) (Baker's yeast)) (UniProt P32657). Put plainly: ScCHD-1 Enzyme Inhibition Assay. Note: in the data most compounds retested in dose-response had high values. It counts as functional. Particulars: 30 µM.

SMILES strings stand for the structures. For some of these results: Measured potencies and affinities stand elsewhere.

Chromo domain-containing protein 1 (Saccharomyces cerevisiae (strain ATCC 204508 / S288c) (Baker's yeast)), sequence (P32657 whole entry, the tested form may be a part): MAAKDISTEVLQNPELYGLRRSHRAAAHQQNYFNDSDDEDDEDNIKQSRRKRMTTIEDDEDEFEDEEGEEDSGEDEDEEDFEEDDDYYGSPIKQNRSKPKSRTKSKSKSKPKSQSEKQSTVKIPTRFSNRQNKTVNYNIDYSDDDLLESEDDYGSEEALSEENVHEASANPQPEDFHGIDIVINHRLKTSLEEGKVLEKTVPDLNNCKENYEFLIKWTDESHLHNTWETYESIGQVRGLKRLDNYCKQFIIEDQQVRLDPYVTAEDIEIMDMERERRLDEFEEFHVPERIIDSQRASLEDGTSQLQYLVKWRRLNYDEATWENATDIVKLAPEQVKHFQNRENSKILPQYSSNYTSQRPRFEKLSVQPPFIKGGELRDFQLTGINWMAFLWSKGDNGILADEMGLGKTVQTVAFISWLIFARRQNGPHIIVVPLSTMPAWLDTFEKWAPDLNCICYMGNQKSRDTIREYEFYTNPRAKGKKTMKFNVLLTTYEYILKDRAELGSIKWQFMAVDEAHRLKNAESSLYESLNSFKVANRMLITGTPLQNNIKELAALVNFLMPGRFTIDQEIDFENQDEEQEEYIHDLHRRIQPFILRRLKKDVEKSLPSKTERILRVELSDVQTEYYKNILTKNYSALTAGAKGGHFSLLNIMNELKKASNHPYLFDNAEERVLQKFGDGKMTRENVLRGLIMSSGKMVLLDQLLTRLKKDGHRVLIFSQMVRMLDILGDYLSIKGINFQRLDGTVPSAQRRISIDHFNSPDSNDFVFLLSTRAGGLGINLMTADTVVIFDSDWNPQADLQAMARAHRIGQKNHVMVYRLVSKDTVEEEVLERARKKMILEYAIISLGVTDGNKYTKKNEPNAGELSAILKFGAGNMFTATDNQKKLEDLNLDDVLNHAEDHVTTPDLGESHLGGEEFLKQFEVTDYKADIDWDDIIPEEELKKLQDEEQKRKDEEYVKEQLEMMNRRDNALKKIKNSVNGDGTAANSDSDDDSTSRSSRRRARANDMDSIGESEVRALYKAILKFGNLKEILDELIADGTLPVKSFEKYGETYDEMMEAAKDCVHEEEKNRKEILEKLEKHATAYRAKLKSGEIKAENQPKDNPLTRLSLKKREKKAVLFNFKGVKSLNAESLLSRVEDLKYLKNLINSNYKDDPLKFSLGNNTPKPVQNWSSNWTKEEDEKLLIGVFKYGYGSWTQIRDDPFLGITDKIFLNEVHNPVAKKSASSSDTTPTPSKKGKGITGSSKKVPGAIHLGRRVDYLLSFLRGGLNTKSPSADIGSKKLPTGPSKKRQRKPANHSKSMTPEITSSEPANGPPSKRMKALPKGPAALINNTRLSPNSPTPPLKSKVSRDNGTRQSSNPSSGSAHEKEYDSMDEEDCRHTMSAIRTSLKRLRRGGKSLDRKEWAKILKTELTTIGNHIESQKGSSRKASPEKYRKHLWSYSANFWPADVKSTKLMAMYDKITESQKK
Sialic acid-binding Ig-like lectin 9 (Homo sapiens), sequence (Q9Y336 whole entry): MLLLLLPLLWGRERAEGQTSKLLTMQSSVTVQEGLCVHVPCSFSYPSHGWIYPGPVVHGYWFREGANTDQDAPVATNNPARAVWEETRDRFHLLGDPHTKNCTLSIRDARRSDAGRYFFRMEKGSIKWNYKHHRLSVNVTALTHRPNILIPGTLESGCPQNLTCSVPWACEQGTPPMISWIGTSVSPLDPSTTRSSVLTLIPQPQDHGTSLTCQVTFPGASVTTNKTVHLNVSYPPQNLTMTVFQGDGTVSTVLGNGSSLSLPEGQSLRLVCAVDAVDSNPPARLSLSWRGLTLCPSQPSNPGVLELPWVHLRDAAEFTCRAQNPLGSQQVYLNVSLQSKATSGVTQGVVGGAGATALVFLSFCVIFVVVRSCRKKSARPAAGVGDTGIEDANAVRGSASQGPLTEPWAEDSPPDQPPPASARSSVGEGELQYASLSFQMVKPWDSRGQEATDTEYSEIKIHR
Protein translocase subunit SecA (Escherichia coli (strain K12)), sequence (P10408 whole entry): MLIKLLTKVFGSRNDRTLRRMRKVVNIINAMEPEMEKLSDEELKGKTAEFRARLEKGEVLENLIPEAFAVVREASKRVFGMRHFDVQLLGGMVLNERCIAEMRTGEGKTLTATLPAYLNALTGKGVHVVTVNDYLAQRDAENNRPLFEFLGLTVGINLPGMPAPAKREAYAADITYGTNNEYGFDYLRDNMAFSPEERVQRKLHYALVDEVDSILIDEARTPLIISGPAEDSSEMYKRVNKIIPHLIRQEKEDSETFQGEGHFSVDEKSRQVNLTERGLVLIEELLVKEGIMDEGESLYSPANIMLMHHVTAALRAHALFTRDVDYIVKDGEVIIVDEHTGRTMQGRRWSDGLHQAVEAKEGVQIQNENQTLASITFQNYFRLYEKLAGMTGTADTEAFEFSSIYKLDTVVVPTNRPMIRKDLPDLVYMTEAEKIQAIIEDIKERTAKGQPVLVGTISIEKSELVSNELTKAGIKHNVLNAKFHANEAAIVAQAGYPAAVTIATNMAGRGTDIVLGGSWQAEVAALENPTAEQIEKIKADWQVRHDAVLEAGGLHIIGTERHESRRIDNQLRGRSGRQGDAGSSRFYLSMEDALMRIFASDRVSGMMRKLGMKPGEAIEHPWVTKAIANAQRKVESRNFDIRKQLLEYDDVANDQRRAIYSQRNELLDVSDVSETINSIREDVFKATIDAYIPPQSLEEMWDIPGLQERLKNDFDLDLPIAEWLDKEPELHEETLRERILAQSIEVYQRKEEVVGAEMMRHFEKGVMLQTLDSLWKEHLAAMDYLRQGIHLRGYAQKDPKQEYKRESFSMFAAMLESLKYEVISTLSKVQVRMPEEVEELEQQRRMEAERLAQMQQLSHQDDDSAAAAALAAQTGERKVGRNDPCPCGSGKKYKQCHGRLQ

Regarding `O=C1OC2(CCN(C3CCCOC3)CC2)CN1CCc1ccccc1` (stereo unspecified), the Percent Effect in assay [1] was -0.187%; in assay [2], 7.79%; in assay [3], -6.88%; in [4], 5.02%; in [5] it was -3.64%; in assay [6], -11%. Besides, the Percent Effect in [7] came out at 14%; in assay [8] it was 15.6%; in [9], 3.23%; in assay [10], 6.17%; in assay [11] it was 0.643%.

On to `CC(C)(O)CN1CCN(C(=O)c2sccc2C2CC2)CC1`, for which the Percent Effect in assay [1] is -3.28%; in assay [2], 6.33%; in [3], 9.46%; in [4], 2.31%; in assay [5], -2.56%; in assay [6], 4.09%. For the same compound, the Percent Effect in assay [7] is 4.97%; in assay [8], 1.7%; in assay [9], 3.12%; in assay [10], 2.53%; in [11] it was -6.63%.

For `O=S1(=O)COCCN1Cc1cccc(Cl)c1`, the Percent Effect was -1.74% in [1]; 5.41% in assay [2]; -2.78% in assay [3]; 6.98% in assay [4]; 7.92% in assay [5]; -1.91% in [6]. The Percent Effect was 13.4% in [7]; 17.7% in [8]; 8.99% in assay [9]; 12.2% in assay [10]; -2.28% in assay [11].

For `CCCn1nc2c(cc1=O)CN(Cc1nc(CCOC)no1)CC2`, the Percent Effect in [1] is -1.92%; in assay [2] it was 0%; in assay [3], -119%; in assay [4], -3.46%; in assay [5], -0.781%; in assay [6], 0.417%. Moreover, the Percent Effect was 10.6% in assay [7]; -1.9% in assay [8]; -7.92% in assay [9]; -6.1% in [10]; -7.2% in assay [11].

Consider `O=C(Nc1nccs1)N(CCO)Cc1ccsc1`, for which the Percent Effect in [1] was -1.95%; in [2], 13.2%; in assay [3], -2.9%; in assay [4], -1.76%; in [5], 5.08%; in [6] it was -2.3%. Moreover, the Percent Effect in assay [7] was 11.5%; in assay [8] it was -0.668%; in assay [9], 8.33%; in assay [10], 29.3%; in [11] it was -13.6%.

Regarding `CNS(=O)(=O)Cc1ccc(CNC(=O)Nc2cccnc2)cc1`, the Percent Effect was -1.42% in assay [1]; 30.4% in assay [2]; -9.66% in assay [3]; -12.1% in [4]; 4.25% in assay [5]; -6.08% in assay [6]. Also, the Percent Effect is 14.2% in assay [7]; 11.1% in [8]; 6.4% in assay [9]; 16.5% in assay [10]; -12.7% in assay [11].

As to `COCCN1CC[C@H](O)[C@@H]1Cc1ccccc1`, the Percent Effect in assay [1] is -2.09%; in assay [2] it was 12%; in assay [3] it was -0.98%; in [4], 0.93%; in assay [5], 0.786%; in assay [6] it was 6.87%. Besides, the Percent Effect was 20% in assay [7]; 22.1% in [8]; 5.29% in assay [9]; 7.69% in assay [10]; -4.88% in assay [11].

For the compound `CCc1nc(C2CCCN(C(=O)c3cccc4c3ccn4C)C2)no1` (stereo unspecified), the Percent Effect is -2.43% in [1]; -5.41% in [2]; 1.08% in assay [3]; 3.25% in assay [4]; 5.29% in assay [5]; -6.47% in assay [6]. In addition, the Percent Effect in assay [7] was 5.92%; in [8], 17.1%; in assay [9], 3.96%; in assay [10] it was 3.66%; in assay [11] it was -0.759%.

With `Cc1cnn(C2CCCN(C(=O)c3ccnc(N(C)C)c3)C2)c1` (stereo unspecified), the Percent Effect in assay [1] was -0.378%; in assay [2], 19%; in assay [3] it was -4.04%; in assay [4], -2.57%; in assay [5] it was -1.54%; in assay [6] it was 0.645%. The Percent Effect in assay [7] is 10.3%; in assay [8] it was 19.4%; in assay [9], 1.04%; in assay [10], 5.06%; in assay [11] it was -31.1%.

Turning to `O=c1c2ccccc2nc2n1CCN(Cc1cccs1)CC2`, the Percent Effect in [1] is -2.59%; in [2], 20.3%; in [3], 9.44%; in assay [4], 0.538%; in [5], 1.98%; in assay [6] it was -4.41%. Also, the Percent Effect in assay [7] was 17%; in assay [8], 23.7%; in assay [9], 5.38%; in [10], 14.3%; in assay [11], -12.4%.

On to `O=C(N1CCCO1)[C@@]12CCO[C@@H]1CCN(Cc1ccccc1)C2`, for which the Percent Effect is -2.49% in assay [1]; 2.67% in assay [2]; -2.01% in assay [3]; 8.06% in assay [4]; -4.25% in assay [5]; -22.8% in assay [6]. Further, the Percent Effect is 6.67% in assay [7]; 0.724% in assay [8]; 4.17% in assay [9]; 10% in assay [10]; -6.13% in assay [11].

The values above are taken from ChEMBL document CHEMBL3988442, “University of Dundee, Small-Polar-MMV Screening Library” (2021).
